# Test results published in publication PMC7862700, “An all-to-all approach to the identification of sequence-specific readers for epigenetic DNA modifications on cytosine”.
# Key:
# Assay in all cases: DAPPL (digital affinity profiling via proximity ligation, sequencing); 10 mM Tris-HCl pH 7.5, 50 mM NaCl, 1 mM DTT, 4% glycerol, room temperature, 30 min; GST-TFs on glutathione beads, 16-mer random dsDNA library, 0.1% formaldehyde crosslink after washing; high values mean tight binding
# FEV = target: T1, FEV (Homo sapiens, UniProt Q99581 1-238); settings: protein: recombinant; tags: N-terminal GST; dsDNA, one strand shown
# T1 sequence: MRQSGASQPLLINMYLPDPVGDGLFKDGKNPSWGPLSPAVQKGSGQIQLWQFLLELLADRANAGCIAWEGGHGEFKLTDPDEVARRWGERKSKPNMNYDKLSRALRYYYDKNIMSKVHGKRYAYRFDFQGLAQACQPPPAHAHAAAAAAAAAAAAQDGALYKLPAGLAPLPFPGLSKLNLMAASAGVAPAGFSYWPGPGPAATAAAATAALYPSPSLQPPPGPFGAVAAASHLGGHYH
# Summary of the method: (§1)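 Human transcription factors were made in yeast as GST fusions, captured on glutathione beads and barcoded with DNA. With a tag-only sample included, the pool was incubated with 200 nmole of a random double-stranded 16-mer DNA library in Tris/NaCl/DTT/glycerol buffer at room temperature for 30 min, then crosslinked with 0.1% formaldehyde after washing, ligated by proximity, amplified and sequenced. For binding signal, each hexamer's read frequency for a factor is divided by its frequency for the tag-only sample.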
# ETV5 = ETV5 (Homo sapiens, UniProt P41161 1-510); settings: protein: recombinant; tags: N-terminal GST; dsDNA, one strand shown
# ETV5, sequence (P41161 whole entry): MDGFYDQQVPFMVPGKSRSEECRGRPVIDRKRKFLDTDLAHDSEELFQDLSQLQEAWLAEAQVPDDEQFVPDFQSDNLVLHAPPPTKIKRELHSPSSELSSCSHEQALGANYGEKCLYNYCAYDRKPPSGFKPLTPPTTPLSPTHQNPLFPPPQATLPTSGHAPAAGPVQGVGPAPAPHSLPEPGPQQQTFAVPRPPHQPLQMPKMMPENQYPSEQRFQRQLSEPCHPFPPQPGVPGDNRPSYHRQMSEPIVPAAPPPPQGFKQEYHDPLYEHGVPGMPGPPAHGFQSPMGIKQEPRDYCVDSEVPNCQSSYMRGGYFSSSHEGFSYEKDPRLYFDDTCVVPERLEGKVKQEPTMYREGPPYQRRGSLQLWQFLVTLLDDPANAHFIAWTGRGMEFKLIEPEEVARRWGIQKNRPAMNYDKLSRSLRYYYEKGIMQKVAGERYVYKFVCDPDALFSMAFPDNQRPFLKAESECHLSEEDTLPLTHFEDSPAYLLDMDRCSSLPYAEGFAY
# Summary of the method: as §1
# HSF1 = HSF1 (Homo sapiens, UniProt Q00613 1-529); settings: protein: recombinant; tags: N-terminal GST; chain copies: 3; dsDNA, one strand shown
# HSF1, sequence (Q00613 whole entry): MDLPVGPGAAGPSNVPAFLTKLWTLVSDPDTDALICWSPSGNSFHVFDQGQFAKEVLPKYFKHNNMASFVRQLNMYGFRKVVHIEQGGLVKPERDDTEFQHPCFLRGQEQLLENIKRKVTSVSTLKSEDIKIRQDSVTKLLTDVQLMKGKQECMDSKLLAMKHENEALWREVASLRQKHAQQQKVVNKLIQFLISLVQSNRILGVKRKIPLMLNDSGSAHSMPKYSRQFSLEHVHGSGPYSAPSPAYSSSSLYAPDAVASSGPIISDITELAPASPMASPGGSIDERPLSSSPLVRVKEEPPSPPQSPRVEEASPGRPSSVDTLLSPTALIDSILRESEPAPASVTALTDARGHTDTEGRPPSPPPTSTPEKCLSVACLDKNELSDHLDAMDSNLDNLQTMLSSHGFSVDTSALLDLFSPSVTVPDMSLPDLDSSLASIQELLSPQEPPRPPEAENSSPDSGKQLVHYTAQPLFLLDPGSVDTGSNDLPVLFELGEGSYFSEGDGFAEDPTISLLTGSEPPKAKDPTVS
# Summary of the method: as §1
# SPIC = target: T2, SPIC (Homo sapiens, UniProt Q8N5J4 1-248); settings: protein: recombinant; tags: N-terminal GST; dsDNA, one strand shown
# T2 sequence: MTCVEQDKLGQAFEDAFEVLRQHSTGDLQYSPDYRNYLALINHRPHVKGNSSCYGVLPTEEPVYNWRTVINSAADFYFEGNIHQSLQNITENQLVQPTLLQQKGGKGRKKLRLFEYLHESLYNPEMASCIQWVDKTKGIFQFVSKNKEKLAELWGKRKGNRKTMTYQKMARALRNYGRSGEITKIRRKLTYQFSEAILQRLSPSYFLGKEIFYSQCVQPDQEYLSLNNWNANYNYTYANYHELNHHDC
# Summary of the method: as §1
# ELF4 = ELF4 (Homo sapiens, UniProt Q99607 1-663); settings: protein: recombinant; tags: N-terminal GST; dsDNA, one strand shown
# ELF4, sequence (Q99607 whole entry): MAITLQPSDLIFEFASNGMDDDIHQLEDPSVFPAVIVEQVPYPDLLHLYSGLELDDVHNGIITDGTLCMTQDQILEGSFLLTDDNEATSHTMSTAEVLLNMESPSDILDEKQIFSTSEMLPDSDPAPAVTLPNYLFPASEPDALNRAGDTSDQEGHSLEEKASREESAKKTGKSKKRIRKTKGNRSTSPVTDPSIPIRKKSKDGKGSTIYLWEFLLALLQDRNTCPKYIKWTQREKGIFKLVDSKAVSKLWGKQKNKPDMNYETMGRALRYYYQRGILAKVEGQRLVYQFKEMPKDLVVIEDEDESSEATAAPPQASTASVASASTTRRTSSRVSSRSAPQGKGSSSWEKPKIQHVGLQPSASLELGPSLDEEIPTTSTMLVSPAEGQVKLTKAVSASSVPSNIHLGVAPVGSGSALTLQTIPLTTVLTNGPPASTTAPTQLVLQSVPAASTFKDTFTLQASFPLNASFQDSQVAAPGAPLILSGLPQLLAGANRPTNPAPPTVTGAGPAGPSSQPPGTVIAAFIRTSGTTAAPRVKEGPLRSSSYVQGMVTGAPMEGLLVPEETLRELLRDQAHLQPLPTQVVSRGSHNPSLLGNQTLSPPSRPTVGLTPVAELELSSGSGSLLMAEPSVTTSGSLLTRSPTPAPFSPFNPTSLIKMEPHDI
# Summary of the method: as §1
# ELK4 = target: T3, ELK4 (Homo sapiens, UniProt P28324-2 1-405); settings: protein: recombinant; tags: N-terminal GST; dsDNA, one strand shown
# T3 sequence: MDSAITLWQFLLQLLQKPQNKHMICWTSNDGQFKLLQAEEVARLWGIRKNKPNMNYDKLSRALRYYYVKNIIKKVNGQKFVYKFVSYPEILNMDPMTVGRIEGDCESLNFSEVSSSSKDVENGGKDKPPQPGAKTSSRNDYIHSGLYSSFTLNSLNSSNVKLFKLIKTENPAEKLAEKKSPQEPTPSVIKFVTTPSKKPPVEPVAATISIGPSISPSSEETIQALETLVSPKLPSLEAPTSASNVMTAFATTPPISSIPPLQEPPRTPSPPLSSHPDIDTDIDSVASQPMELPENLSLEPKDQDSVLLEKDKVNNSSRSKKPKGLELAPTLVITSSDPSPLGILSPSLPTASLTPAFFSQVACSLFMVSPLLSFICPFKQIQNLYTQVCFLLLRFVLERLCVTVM
# Summary of the method: as §1
# ETV2 = target: T4, ETV2 (Homo sapiens, UniProt O00321 1-342); settings: protein: recombinant; tags: N-terminal GST; dsDNA, one strand shown
# T4 sequence: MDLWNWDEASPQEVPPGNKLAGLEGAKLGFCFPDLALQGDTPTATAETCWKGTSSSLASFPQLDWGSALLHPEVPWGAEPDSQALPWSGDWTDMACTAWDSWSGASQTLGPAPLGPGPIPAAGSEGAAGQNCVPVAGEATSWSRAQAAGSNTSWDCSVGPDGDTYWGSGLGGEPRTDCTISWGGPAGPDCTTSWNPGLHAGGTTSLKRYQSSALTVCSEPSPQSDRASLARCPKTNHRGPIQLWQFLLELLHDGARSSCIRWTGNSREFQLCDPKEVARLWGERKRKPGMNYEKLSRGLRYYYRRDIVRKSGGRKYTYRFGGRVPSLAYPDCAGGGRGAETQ
# Summary of the method: as §1
# ELF3 = target: T5, ELF3 (Homo sapiens, UniProt P78545 1-371); settings: protein: recombinant; tags: N-terminal GST; dsDNA, one strand shown
# T5 sequence: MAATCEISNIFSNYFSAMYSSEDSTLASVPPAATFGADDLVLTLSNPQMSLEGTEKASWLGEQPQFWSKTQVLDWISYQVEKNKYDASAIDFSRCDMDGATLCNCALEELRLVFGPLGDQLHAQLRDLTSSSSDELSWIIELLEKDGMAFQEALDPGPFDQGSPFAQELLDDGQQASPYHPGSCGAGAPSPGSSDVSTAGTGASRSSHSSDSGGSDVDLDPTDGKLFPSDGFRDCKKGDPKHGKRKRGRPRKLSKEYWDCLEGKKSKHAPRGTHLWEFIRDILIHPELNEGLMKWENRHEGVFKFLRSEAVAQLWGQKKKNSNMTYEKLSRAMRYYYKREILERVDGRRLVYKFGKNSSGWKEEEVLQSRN
# Summary of the method: as §1
# CRX = CRX (Homo sapiens, UniProt O43186 1-299); settings: protein: recombinant; tags: N-terminal GST; dsDNA, one strand shown
# CRX, sequence (O43186 whole entry): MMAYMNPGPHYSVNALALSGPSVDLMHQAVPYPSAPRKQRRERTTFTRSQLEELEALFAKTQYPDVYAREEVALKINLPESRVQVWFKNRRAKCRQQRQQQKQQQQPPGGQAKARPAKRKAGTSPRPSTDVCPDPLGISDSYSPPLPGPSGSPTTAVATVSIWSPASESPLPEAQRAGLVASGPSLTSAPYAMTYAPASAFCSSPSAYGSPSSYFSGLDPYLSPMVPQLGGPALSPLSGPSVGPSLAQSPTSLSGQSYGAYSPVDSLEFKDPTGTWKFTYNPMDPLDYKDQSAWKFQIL
# Summary of the method: as §1
# ETV1 = ETV1 (Homo sapiens, UniProt P50549 1-477); settings: protein: recombinant; tags: N-terminal GST; dsDNA, one strand shown
# ETV1, sequence (P50549 whole entry): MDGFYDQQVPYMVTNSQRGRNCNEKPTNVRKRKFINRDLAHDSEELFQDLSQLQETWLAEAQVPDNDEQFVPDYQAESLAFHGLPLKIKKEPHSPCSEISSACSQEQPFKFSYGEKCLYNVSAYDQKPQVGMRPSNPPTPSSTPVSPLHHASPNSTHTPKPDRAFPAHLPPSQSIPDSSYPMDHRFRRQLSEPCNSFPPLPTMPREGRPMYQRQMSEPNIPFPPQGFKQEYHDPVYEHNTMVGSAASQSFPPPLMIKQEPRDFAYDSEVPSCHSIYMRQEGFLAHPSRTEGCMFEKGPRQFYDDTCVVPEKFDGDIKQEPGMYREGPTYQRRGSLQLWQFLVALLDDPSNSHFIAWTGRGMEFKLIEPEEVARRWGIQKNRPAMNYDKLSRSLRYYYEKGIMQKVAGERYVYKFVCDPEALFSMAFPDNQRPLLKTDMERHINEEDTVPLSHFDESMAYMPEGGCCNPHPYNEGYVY
# Summary of the method: as §1
# ERF = target: T6, ERF (Homo sapiens, UniProt P50548 1-548); settings: protein: recombinant; tags: N-terminal GST; dsDNA, one strand shown
# T6 sequence: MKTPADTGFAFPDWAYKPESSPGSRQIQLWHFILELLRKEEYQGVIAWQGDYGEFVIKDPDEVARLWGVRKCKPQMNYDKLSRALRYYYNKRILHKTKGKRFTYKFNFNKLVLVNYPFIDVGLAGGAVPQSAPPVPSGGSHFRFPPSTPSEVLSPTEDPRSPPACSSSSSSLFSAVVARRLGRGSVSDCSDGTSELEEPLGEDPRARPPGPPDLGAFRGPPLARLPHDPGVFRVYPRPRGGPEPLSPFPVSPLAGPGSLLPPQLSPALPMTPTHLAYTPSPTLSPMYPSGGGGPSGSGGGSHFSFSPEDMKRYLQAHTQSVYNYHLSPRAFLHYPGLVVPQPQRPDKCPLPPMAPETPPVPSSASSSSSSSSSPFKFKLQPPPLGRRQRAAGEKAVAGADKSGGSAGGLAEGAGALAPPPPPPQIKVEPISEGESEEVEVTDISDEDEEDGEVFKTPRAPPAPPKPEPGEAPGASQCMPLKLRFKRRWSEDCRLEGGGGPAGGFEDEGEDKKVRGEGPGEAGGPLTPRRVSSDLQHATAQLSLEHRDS
# Summary of the method: as §1
# ETV3L = target: T7, ETV3L (Homo sapiens, UniProt Q6ZN32 1-361); settings: protein: recombinant; tags: N-terminal GST; dsDNA, one strand shown
# T7 sequence: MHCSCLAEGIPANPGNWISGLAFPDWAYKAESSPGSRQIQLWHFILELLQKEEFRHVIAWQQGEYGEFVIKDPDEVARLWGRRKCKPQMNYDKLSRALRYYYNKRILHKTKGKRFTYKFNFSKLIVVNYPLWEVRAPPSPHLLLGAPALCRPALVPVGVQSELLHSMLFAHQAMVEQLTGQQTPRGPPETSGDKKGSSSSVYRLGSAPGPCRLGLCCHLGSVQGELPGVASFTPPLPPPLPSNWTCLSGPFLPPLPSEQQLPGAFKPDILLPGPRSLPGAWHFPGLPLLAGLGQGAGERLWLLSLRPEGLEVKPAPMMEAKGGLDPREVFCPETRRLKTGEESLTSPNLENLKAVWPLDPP
# Summary of the method: as §1
# ETS2 = target: T8, ETS2 (Homo sapiens, UniProt P15036 1-469); settings: protein: recombinant; tags: N-terminal GST; dsDNA, one strand shown
# T8 sequence: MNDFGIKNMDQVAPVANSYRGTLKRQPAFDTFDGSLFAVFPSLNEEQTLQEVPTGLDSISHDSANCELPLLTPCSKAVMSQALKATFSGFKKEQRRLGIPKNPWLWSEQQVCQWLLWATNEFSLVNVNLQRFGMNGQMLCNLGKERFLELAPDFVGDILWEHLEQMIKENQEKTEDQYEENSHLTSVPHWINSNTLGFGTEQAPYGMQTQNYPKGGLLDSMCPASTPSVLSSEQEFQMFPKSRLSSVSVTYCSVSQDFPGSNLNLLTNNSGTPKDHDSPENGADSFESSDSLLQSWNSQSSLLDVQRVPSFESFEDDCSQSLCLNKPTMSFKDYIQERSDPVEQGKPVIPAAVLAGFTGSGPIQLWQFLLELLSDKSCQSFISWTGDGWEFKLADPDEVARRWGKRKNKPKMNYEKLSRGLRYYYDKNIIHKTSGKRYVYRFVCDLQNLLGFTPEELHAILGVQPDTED
# Summary of the method: as §1
# SPDEF = target: T9, SPDEF (Homo sapiens, UniProt O95238 1-335); settings: protein: recombinant; tags: N-terminal GST; dsDNA, one strand shown
# T9 sequence: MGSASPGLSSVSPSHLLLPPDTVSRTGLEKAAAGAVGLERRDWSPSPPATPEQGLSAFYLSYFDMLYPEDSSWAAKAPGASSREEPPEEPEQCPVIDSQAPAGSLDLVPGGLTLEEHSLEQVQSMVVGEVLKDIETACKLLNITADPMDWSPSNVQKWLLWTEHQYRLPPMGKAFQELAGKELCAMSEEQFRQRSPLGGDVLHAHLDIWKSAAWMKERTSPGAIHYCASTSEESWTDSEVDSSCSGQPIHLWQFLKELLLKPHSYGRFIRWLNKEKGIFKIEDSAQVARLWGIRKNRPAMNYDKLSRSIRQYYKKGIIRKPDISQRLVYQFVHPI
# Summary of the method: as §1
# ETV7 = target: T10, ETV7 (Homo sapiens, UniProt Q9Y603 1-341); settings: protein: recombinant; tags: N-terminal GST; dsDNA, one strand shown
# T10 sequence: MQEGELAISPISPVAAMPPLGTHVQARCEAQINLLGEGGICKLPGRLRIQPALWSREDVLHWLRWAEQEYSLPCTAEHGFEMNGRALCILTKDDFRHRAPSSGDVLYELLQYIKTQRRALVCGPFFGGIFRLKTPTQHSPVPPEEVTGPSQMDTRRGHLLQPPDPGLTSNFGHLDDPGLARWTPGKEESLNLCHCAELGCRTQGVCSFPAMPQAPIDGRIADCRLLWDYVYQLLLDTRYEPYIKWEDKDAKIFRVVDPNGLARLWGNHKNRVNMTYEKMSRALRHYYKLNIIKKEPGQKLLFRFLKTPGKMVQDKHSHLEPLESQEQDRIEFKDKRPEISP
# Summary of the method: as §1
# ELF5 = target: T11, ELF5 (Homo sapiens, UniProt Q9UKW6-2 1-255); settings: protein: recombinant; tags: N-terminal GST; dsDNA, one strand shown
# T11 sequence: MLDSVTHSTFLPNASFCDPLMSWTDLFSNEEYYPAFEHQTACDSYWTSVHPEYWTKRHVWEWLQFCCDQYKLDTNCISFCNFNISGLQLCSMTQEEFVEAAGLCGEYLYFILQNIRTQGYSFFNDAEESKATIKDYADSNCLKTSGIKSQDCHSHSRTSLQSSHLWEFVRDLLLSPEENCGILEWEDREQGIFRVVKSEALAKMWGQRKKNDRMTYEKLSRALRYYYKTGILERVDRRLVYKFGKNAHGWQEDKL
# Summary of the method: as §1
# ETV3 = target: T12, ETV3 (Homo sapiens, UniProt P41162-2 1-143); settings: protein: recombinant; tags: N-terminal GST; dsDNA, one strand shown
# T12 sequence: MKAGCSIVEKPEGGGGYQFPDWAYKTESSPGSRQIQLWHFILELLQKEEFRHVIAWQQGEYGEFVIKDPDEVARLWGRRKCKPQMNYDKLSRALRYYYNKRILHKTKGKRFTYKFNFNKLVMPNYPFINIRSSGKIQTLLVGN
# Summary of the method: as §1
# ETV6 = ETV6 (Homo sapiens, UniProt P41212 1-452); settings: protein: recombinant; tags: N-terminal GST; dsDNA, one strand shown
# ETV6, sequence (P41212 whole entry): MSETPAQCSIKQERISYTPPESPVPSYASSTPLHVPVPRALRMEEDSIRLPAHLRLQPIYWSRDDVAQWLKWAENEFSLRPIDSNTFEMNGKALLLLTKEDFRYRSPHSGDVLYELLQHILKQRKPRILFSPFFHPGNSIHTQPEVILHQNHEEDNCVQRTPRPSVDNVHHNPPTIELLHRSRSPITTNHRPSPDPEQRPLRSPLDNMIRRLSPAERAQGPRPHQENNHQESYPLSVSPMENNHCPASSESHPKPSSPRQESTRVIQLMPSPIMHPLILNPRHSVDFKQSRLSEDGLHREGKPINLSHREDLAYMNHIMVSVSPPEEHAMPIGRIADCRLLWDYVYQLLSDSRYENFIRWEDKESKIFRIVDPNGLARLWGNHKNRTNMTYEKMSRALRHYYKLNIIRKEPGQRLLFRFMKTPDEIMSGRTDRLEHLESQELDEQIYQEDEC
# Summary of the method: as §1
sequence,measurement,setting,value
TACCAA,binding signal,FEV,"1.14 fold enrichment (6-mer frequency, TF over GST control)"
same,binding signal,ETV5,"1.13 fold enrichment (6-mer frequency, TF over GST control)"
same,binding signal,HSF1,"1.14 fold enrichment (6-mer frequency, TF over GST control)"
same,binding signal,SPIC,"1.01 fold enrichment (6-mer frequency, TF over GST control)"
same,binding signal,ELF4,"1.2 fold enrichment (6-mer frequency, TF over GST control)"
same,binding signal,ELK4,"1.23 fold enrichment (6-mer frequency, TF over GST control)"
same,binding signal,ETV2,"1.09 fold enrichment (6-mer frequency, TF over GST control)"
same,binding signal,ELF3,"1.05 fold enrichment (6-mer frequency, TF over GST control)"
same,binding signal,CRX,"1.25 fold enrichment (6-mer frequency, TF over GST control)"
same,binding signal,ETV1,"1.11 fold enrichment (6-mer frequency, TF over GST control)"
same,binding signal,ERF,"1.14 fold enrichment (6-mer frequency, TF over GST control)"
same,binding signal,ETV3L,"1.08 fold enrichment (6-mer frequency, TF over GST control)"
same,binding signal,ETS2,"1.18 fold enrichment (6-mer frequency, TF over GST control)"
same,binding signal,SPDEF,"1.17 fold enrichment (6-mer frequency, TF over GST control)"
same,binding signal,ETV7,"1.13 fold enrichment (6-mer frequency, TF over GST control)"
same,binding signal,ELF5,"1.09 fold enrichment (6-mer frequency, TF over GST control)"
same,binding signal,ETV3,"1.13 fold enrichment (6-mer frequency, TF over GST control)"
same,binding signal,ETV6,"1.17 fold enrichment (6-mer frequency, TF over GST control)"
